The whole screen tested about 360,000 compounds, of which about 17,000 (4.7%) were called active. About 5% were inconclusive and are not listed. For the sample, actives were picked, then their nearest neighbours and some compounds at random. A number with no mark means an inactive call. No stated cut-off is given here; in the data, active means activity change below about -50%; inconclusive means mostly about -30% to -49%; inactive means weaker than that.
On the % scale 0 is the no-effect control and ±100 the full control effect.

The experiment is described as follows: qHTS for Inhibitors of Inflammasome Signaling: IL-1-beta AlphaLISA Primary Screen. The following applies: THP-1 LPS/ATP IL-1B secretion, 16 h; at 57.5 µM, active compounds read low. The text has this: Inflammasomes are a set of intracellular multi-protein complexes that enable autocatalytic activation of inflammatory caspases and drive the innate immune response to counter harmful agents. […] A qHTS assay, based on AlphaLISA technology, was developed to screen the Molecular Libraries Small Molecule Repository (MLSMR) to look for novel inflammasome inhibitors. The assay detects IL-1B using AlphaLISA anti-IL-1B acceptor and donor beads. A decreased emission signal, indicating reduced IL-1B secretion, is the desired outcome for this assay. NIH Chemical Genomics Center [NCGC] NIH Molecular Libraries Probe Centers Network [MLPCN] MLPCN Grant: MH095513 Assay Provider: Shyam Biswal Ph.D., Johns Hopkins University Immunity. 2012 Jul 27;37(1):85-95. PMID: 22819042 [2] Curr Pharm Des. 2012;18(16):2320-8. PMID: 22390695
Three microliters containing 3000 THP-1 cells were dispensed into the wells of solid, white, tissue culture treated Greiner 1,536-well plates. Library compounds and positive control, Glyburide, were pin-transferred (23 nL) by a Kalypsys pin-tool equipped with a 1,536-pin array, resulting in final compound concentration ranges of 2.5 nM to 57.5 uM. After 1 hr of cell culture incubation (37 °C, 5% CO2), 1 microL of 1 microg/mL lipopolysaccharide (250 ng/mL, final) and 5 mM ATP (1.25 mM, final) were added to stimulate the cells. After 16 hr of cell culture incubation with the compounds, 1.5 uL of anti-IL-1B acceptor beads (6 ug/mL, final) and biotinylated antibody (0.6 nM, final) were added to the plate, followed by a 1 hr incubation at ambient temperature. To detect the secreted IL-1B, 1.5 uL of AlphaLISA SA-Donor beads (24 ug/mL, final) were added, followed by 30 min of incubation in the dark at ambient temperature. The AlphaLISA signal was read by a PerkinElmer EnVision plate reader with an ultrasensitive luminescence detector and 1536 Plate HTS AlphaScreen aperture (excitation of 680nm and emission of 615nm).
For orientation: qHTS replaces the single test concentration by a dilution series.
As for `Cc1c(NC(=O)c2cc(-c3ccc(Br)cc3)on2)c(=O)n(-c2ccccc2)n1C`, the activity change was -16.8%.

For the compound `CCOc1ccc(S(=O)(=O)NCCC(=O)NCC2CCCO2)cc1` (stereo unspecified), the activity change was 32.7%.

Regarding `Nc1ccc(C(=O)Nc2ccccc2N)cc1`, the activity change is -21%.

For the compound `O=C(NNc1cc(Cl)ccc1Cl)c1cccnc1Cl`, the activity change is -6.39%.

In the case of `Cc1ccc([C@H]2C[C@H](O)[C@@H](n3cc(COC(=O)c4ccccc4)nn3)CN2CC2CCCCC2)cc1`, the activity change is -1.43%.

Regarding `COc1ccc(C(CNC(=O)c2cccc(S(=O)(=O)Nc3ccc(Br)cc3)c2)N(C)C)cc1` (stereo unspecified), the activity change was -12.1%.

On to `O=C(CN1CCN(c2ccc(O)cc2)CC1)Nc1ccc(-c2ccccc2)cc1`, for which the activity change is 12.4%.

With `N#CCSc1nc2ccc(N3CCOCC3)cc2c(=O)n1CCc1ccccc1`, the activity change was -50.9% (active).

Regarding `CC1(C2CC2)NC(=O)N(CC(=O)N2CCN(c3ccccc3F)CC2)C1=O` (stereo unspecified), the activity change was -14.2%.

In the case of `CCOCCCN(C)C1CCN(C(=O)c2oc3ccccc3c2NC(=O)Cc2cccc([N+](=O)[O-])c2)CC1`, the activity change was -15.5%.

With `Cc1nc(-c2ccc(Cl)cc2)sc1C(=O)CBr`, the activity change is 0%.

In the case of `COc1ccccc1/C=N\Nc1cc(C)nc(-n2nc(C)cc2C)n1`, the activity change is -99% (active).

`CCCC(=O)n1nc(NCc2ccc(OC)cc2)nc1NCc1ccc(OC)cc1`: the activity change is 15.3%.

Consider `Cc1nnc(NC(=O)CCCOc2ccccc2)s1`, for which the activity change is 19.1%.

In the case of `COc1cc(OC)cc(C(=O)NNC(=O)Cc2cccs2)c1`, the activity change was -1.89%.

With `COc1ccccc1CSc1nc2ccccc2[nH]1`, the activity change is -54.1% (active).

In the case of `CC(OC(=O)c1cccc(S(=O)(=O)N2CCOCC2)c1)C(=O)NCC1CCCCC1` (stereo unspecified), the activity change was -2.42%.

Turning to `Cc1cc(C)n(CC(=O)Nc2ccc([N+](=O)[O-])cc2)n1`, the activity change was 15.4%.

`C[C@H](CO)N1C[C@H](C)[C@H](CN(C)CC2CC2)Oc2ccc(NC(=O)CCN3CCOCC3)cc2C1=O`: the activity change was 18.8%.

With `O=C(Nc1ccc(S(=O)(=O)Nc2nccs2)cc1)c1cccc(S(=O)(=O)N2CCOCC2)c1`, the activity change is 0%.

Take `O=C(COC(=O)c1cc[n+]([O-])cc1)Nc1ccc(Cl)c(C(F)(F)F)c1`: the activity change was 14.3%.

Consider `COc1ccc(S(=O)(=O)N[C@@H]2C=C[C@@H](CC(=O)N3CCc4ccccc4C3)O[C@@H]2CO)cc1`, for which the activity change was 12.3%.

With `Cc1nnc(SCC(=O)N2c3ccccc3C(C)(c3ccc(Cl)cc3)CC2(C)C)s1` (stereo unspecified), the activity change was -71.6% (active).

Regarding `CN(C)CCN1CCN(c2cc(-c3cccc(Cl)c3)nc3ccnn23)CC1`, the activity change is 6.44%.

With `Cn1c(SCC(=O)c2ccccc2)ncc(C(=O)Nc2ccc(F)cc2)c1=O`, the activity change was -2.98%.

For the compound `Cc1ccc(-c2c[n+](CC(=O)Nc3ccccc3)c3n2CCC3)cc1`, the activity change is -60.8% (active).

On to `CCC(=O)Nc1nc(OC)cc(OC)n1`, for which the activity change is 5.6%.

For `O=C(Nc1ccc(N2C(=O)c3cccc4cccc(c34)C2=O)cc1)c1ccc(N2CCCCC2)c([N+](=O)[O-])c1`, the activity change is -6.25%.

As for `CSCCC(C(=O)NC(C)(C)C)n1c(-c2ccccc2)nc2ccccc21` (stereo unspecified), the activity change was 15.5%.

In the case of `COc1cccc(-c2cnc3c(NC(C)=O)cc(-c4cc(F)ccc4OC)cn23)c1`, the activity change is -11.1%.

As to `Cc1cc(Nc2ccc(C)c(C)c2)n2ncnc2n1`, the activity change was 3.66%.

In the case of `CCc1nc(Nc2ccc(NC(C)=O)cc2)c2oc3ccccc3c2n1`, the activity change was -1.52%.

For `CN1OC[C@@H]2CN(C(=O)c3ccc(-c4ccccc4)cc3)[C@H](c3ccc(-c4cccc(F)c4)cc3)C[C@@H]21`, the activity change was 56.8%.

In the case of `Cc1ccc(NC(=O)Cn2sc3ccccc3c2=O)cc1`, the activity change is -108% (active).

In the case of `O=C(Cc1ccc(Cl)cc1)c1ccccc1`, the activity change is -14.1%.

With `COCCNC(=O)/C(C#N)=C/c1cccc(OCc2ccccc2)c1`, the activity change is -8.24%.

Consider `O=C(NCc1ccccc1)C1=C[C@H](C2CC2)C[C@H](OCc2ccc(CO)cc2)O1`, for which the activity change was -25.1%.

Turning to `CCCCOc1ccc(CSC(=N)N)cc1[N+](=O)[O-]`, the activity change is -102% (active).

As to `COC(=O)c1ccc2nc(-c3cccc(Br)c3)c(Cc3ccccc3C(F)(F)F)n2c1`, the activity change is 0%.

Regarding `CCOC(=O)C1=CCC(c2ccc(F)cc2)N(S(=O)(=O)c2ccc(C)cc2)C1` (stereo unspecified), the activity change was 30.7%.

As to `COCCCNC(=O)Cc1ccc(-n2c(C)nc3cccnc32)cc1`, the activity change is 22.7%.

`CCN(CC)CCNC(=O)Cn1cnc2sc(C)c(S(=O)(=O)N3CCOCC3)c2c1=O`: the activity change was 14.7%.

Take `C(=N/Nc1cc(N2CCOCC2)nc(N2CCOCC2)n1)/c1ccccc1`: the activity change was -78.9% (active).

As for `Cc1cc(C)c2cc(CN(Cc3nnnn3Cc3ccc(F)cc3)C3CCCC3)c(=O)[nH]c2c1`, the activity change was 7.62%.

Turning to `CCCCN(CCCC)C(=O)CCS(=O)(=O)c1ccc2c(c1)n(C)c(=O)c(=O)n2C`, the activity change was 7.06%.

Take `Cn1ncc([N+](=O)[O-])c1C(=O)Nc1cc(Cl)ccc1Cl`: the activity change was -5.95%.
